Bioassay records from PubChem BioAssay.
TRAIL sens C8 – caspase-8 TRAIL sensitization; NB7+C8 cells + TRAIL, ATPlite viability luminescence; inhibition (viability loss, TRAIL sensitization), % at 10 µM; hit rate 1% among 360,000; AID 624354;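 active = compounds causing at least 50% loss of cell viability in the single-dose screen, relative to plate controls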
SENP8 block-1 – blocks the human protease SENP8 | Q96LD8 | purified SENP8, Z-RLRGG-aminoluciferin cleavage, luminescence | inhibition, % at 10 µM | hit rate 1.2% among 330,000; in the data active = inhibition above about 50%
PPC-1+TRAIL kill – compounds killing PPC-1 cancer cells with TRAIL present (potentiator screen, no TRAIL-free arm) | AID 1443 | cell killing (% activity), % at 4 µM or 5 µM | hit rate 0.41% among 220,000 | PPC-1 cells + TRAIL, ATPLite viability luminescence;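 active = cell killing above 50% in the first pass at 4 µM, then a duplicate retest at 5 µM averaging 50% or more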;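 also: plate controls were cells with TRAIL plus DMSO for no effect and medium-only wells lacking cells for full effect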
SENP7 inh – inhibitors of human SENP7 protease; recombinant SENP7, Z-RLRGG-aminoluciferin luminescence, 40 min; inhibition, % at 5 µM; hit rate 1.5% among 330,000;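 active = inhibition above about 50% at the single test dose, limit read from the data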;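 also: plate controls were DMSO with enzyme for no effect and no enzyme buffer wells for full effect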
SENP8 block-2 – inhibitors of human SENP8 protease | inhibition, % at 20 µM | hit rate 0.64% among 360,000 | recombinant SENP8, Nedd8 substrate fluorescence | Q96LD8 | AID 602440; in the data active = inhibition mostly above about 40%, no sharp cut-off; inactive = mostly below about 27%
SENP6 inh – SENP6 protease inhibition | Q9GZR1 | hit rate 1.8% among 330,000 | AID 2599 | inhibition, % at 10 µM | Recombinant SENP6 catalytic domain, aminoluciferin luminescence;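 active = inhibition above about 50% at the single tested dose, limit read from the data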;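 also: plate controls were DMSO wells with enzyme for no effect and DMSO wells lacking enzyme for full effect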
Target sequence (Q9GZR1 628-1112 limits assumed): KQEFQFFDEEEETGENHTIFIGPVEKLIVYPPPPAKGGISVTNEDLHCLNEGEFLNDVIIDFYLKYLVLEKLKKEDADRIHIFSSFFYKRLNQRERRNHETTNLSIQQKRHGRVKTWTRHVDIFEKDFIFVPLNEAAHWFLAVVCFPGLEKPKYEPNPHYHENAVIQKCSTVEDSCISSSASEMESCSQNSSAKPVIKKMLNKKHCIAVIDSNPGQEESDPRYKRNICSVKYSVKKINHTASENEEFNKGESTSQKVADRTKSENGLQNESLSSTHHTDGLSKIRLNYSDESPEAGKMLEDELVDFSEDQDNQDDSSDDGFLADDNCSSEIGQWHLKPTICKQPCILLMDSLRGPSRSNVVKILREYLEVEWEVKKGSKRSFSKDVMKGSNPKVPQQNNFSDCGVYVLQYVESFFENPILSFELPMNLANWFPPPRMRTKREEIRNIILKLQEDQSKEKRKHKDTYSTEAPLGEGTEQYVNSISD
PPC1 cytotox – kills PPC-1 cells; shares compounds with PPC-1+TRAIL kill; PPC-1 viability, ATPlite luminescence, overnight; cytotoxicity, % at 5 µM; hit rate 50% among 1,200;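 active = reconfirmed compounds whose average cytotoxicity reaches 50% or more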;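 also: 0% = DMSO-treated cells and 100% = wells holding medium but no cells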
Starred values were filed as active, the others as inactive; nt = no result shown. An excerpt weighted towards active compounds, which were near 3% of everything screened.

SMILES	TRAIL sens C8	SENP8 block-1	PPC-1+TRAIL kill	SENP7 inh	SENP8 block-2	SENP6 inh	PPC1 cytotox
Cn1ccnc1P(=S)(c1nccn1C)N1CCOCC1	0	-4	8	3	18	-13	-9
COc1ccc(C2=NS(=O)(=O)N(C)C(C(=O)N3CCC4(CC3)OCCO4)=C2)cc1OC	1	5	nt	-4	-89	-6	nt
N#CC1=C(N)Oc2cc(O)ccc2C1c1ccc2c(c1)OCO2 (centres undefined)	16	5	-4	-5	14	-4	nt
O=[N+]([O-])c1ccc(N2CCNCC2)c2ncccc12	nt	nt	17	nt	nt	nt	nt
CC(C)n1c(O)c(C2c3cc(Cl)ccc3Oc3[nH]c(=O)n(C(C)C)c(=O)c32)c(=O)[nH]c1=O (centres undefined)	5	nt	15	nt	-12	nt	nt
COc1ccc(CN2Cc3cc(-c4ccc(OC)cc4)ccc3-n3nncc3C2)cc1	-2	nt	nt	nt	-26	nt	nt
C=C(C=O)CC1CC(O)[C@]2(C)OC3CC4OC5C[C@]6(C)O[C@]7(C)CCC8OC9C[C@]%10(C)OC%11C(C)=CC(=O)OC%11CC%10OC9C[C@@H](C)C8OC7CC6O[C@]5(C)CC5OC5C4OC3CC2O1 (some centres undefined)	96*	-5	80*	-3	8	-10	78*
Cc1noc(C)c1COc1ccc(C(=O)NCC2(N(C)C)CCCCC2)cc1	-3	nt	nt	nt	20	nt	nt
COC1CC(OC2CCC3(C)C(CCC4C3CCC3(C)C(C5=CC(=O)OC5)C(OC(C)=O)CC43O)C2)OC(C)C1OC1OC(COC2OC(CO)C(O)C(O)C2O)C(O)C(O)C1O (centres undefined)	nt	nt	48	nt	nt	nt	56*
CCC1(OC(=O)CN)C(=O)OCc2c1cc1n(c2=O)Cc2cc3ccccc3nc2-1 (centres undefined)	31	nt	30	nt	-289	nt	28
CC1=CC2OC3CC4OC(=O)C=CC=CC(C(C)O)OCC(O)C(C)CC(=O)OCC2(CC1O)C4(C)C31CO1 (centres undefined)	69*	nt	nt	nt	-9	nt	nt
COc1ccccc1N1CCN(Cc2ccccc2F)CC1	-10	-4	18	-8	32	-23	8
C[C@@H]1O[C@@H](O[C@H]2C[C@@H](O)[C@]3(CO)[C@H]4[C@H](O)C[C@]5(C)[C@@H](C6COC(=O)C6)CC[C@]5(O)[C@@H]4CC[C@]3(O)C2)[C@H](O)[C@H](O)[C@H]1O (some centres undefined)	39	7	61*	2	6	9	63*
CC1=CC2OC3CC4OC(=O)C=CC=CC(=O)OCCC(C)C(O)C(=O)OCC2(CC1O)C4(C)C31CO1 (centres undefined)	72*	nt	nt	nt	-1	nt	nt
COC(=O)C(C)Oc1cc(C)cc2oc(=O)c3c(c12)CCCC3 (centres undefined)	34	-11	0	-12	-211	-4	15
CN(C)c1cc[n+](CC(O)C[n+]2ccc(N(C)C)cc2)cc1	-11	8	nt	-10	14	-11	nt
Cc1cccc(C)c1-n1nnnc1C(CCc1ccccc1)N1CCC(n2c(=O)[nH]c3ccccc32)CC1 (centres undefined)	82*	nt	nt	nt	27	nt	nt
COc1ccc(-n2nnnc2C(CCc2ccccc2)N2CCC(n3c(=O)[nH]c4ccccc43)CC2)cc1 (centres undefined)	90*	nt	nt	nt	35	nt	nt
NC(=S)c1cn(C2OC(CO)C(O)C2O)c2ncnc(N)c12 (centres undefined)	67*	nt	55*	nt	18	nt	55*
CC(=O)OC[C@]12CCC(C)=C[C@H]1O[C@@H]1[C@H](O)[C@@H](OC(C)=O)[C@@]2(C)[C@]12CO2	89*	-4	65*	-1	35	11	63*
COc1ccc2nc(-c3ccc(CN4CCC(n5c(=O)[nH]c6ccccc65)CC4)cc3)c(-c3ccccc3)nc2c1	51*	nt	nt	nt	-386	nt	nt
COC(=O)C1=C(c2cccc(C#N)c2)C[C@@H]2CC[C@H]1N2C(=O)NC1Cc2ccccc2C1	1	7	nt	2	7	5	nt
CCN1/C(=C\C=C\C2=[N+](CC)c3ccccc3C2(C)C)C(C)(C)c2ccccc21	77*	25	55*	17	18	7	60*
COC(=O)C1=C(c2ccc(F)cc2OCc2ccccc2)C[C@@H]2CC[C@H]1N2C(=O)NCCc1ccc(F)cc1	16	-2	nt	6	18	2	nt
CCNCC(O)c1cccc(O)c1 (centres undefined)	6	-7	nt	-7	3	-10	nt
SMILES	TRAIL sens C8	SENP8 block-1	PPC-1+TRAIL kill	SENP7 inh	SENP8 block-2	SENP6 inh	PPC1 cytotox
CN1CCN(c2ccc([N+](=O)[O-])c(N3CCCCC3)c2)CC1	2	6	21	-4	22	-2	nt
C=C1C(=O)O[C@@H]2C[C@@H](C)[C@@H]3C=CC(=O)[C@@]3(C)[C@@H](O)[C@H]12	77*	4	60*	-8	12	-6	57*
C[C@]12CCC3C(CC[C@H]4C[C@@H](O)CC[C@]34C)C1=CC[C@@H]2O (some centres undefined)	-14	nt	nt	nt	15	nt	nt
CC(C)[C@@]1(NC(=O)[C@@H]2C=C3c4cccc5[nH]cc(c45)C[C@H]3N(C)C2)O[C@@]2(O)[C@@H]3CCCN3C(=O)[C@H](Cc3ccccc3)N2C1=O	nt	nt	15	nt	nt	nt	nt
CCCOC(=O)c1c(N)n(Cc2cccs2)c2nc3ccccc3nc12	-2	-2	13	-2	-284	5	nt
S=C1NC2(CCCCC2)NC12CCCCC2	-2	2	10	7	32	-2	nt
ClCCOCCCl	14	0	nt	16	15	13	nt
